From PubChem BioAssay
Sampled rows, rich in hits. Any-hit rate of the full collection: about 1.6%.
KCNQ2 inh: inhibitors of rat KCNQ2 potassium channel; B-score at 10 µM; CHO-K1 KCNQ2, FluxOR thallium flux, 20 min; hits give low values; O88943; 1.1% of 310,000 active;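 active = fluorescence ratio B-score at most minus 3 library SDs, with starting brightness B-score within 2 library SDs, cut at about -5.5 in these data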
KCNQ2 pot: potentiators of rat KCNQ2 potassium channel; O88943; CHO-K1 KCNQ2, FluxOR thallium flux fluorescence; hits give high values; B-score at 10 µM; 0.54% of 310,000 active;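 active = fluorescence ratio B-score at least 3 SD of library B-scores, with initial fluorescence B-score within 3 of them, cut at about 5.3 in these data; same plate scores as AID 2156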;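 note: B-score of peak minus minimum over baseline fluorescence ratio after K+ and Tl+ stimulus; positive B-score means potentiation of KCNQ2 with more thallium influx and brighter signal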
Kir21 confirm: confirmation of mouse Kir2.1 potassium channel inhibitors; shares compounds with KCNQ2 pot; Kir2.1-expressing cells, FluxOR thallium flux fluorescence; hits give low values; Tl flux remaining, % of negative control (hits give low values), % at 10 µM; 41% of 2,300 active;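 active = Primary-screen hit whose thallium flux fell at least 3 control SD below untreated wells in both duplicates, with normal baseline fluorescence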
Target sequence (P35561 whole entry, looked up): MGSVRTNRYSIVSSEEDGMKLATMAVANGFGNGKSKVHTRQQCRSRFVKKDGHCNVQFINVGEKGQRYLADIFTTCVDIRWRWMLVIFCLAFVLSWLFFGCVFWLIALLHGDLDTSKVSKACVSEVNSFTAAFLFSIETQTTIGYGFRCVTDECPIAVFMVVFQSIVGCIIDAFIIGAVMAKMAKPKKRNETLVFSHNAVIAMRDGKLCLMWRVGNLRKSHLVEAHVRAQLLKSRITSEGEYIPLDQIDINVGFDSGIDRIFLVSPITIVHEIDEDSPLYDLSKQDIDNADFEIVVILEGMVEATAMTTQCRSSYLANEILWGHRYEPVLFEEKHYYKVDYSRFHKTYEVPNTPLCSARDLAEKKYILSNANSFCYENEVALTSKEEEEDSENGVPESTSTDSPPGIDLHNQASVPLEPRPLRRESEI
HEK293 ctr: alters thallium flux in parental HEK293 cells, Kir2.1 counter-screen. shares compounds with KCNQ2 pot. FluxOR thallium flux fluorescence; 0% = unstimulated blank wells. FluxOR signal as % of negative control (100 = no effect), % at 10 µM. 19% of 2,300 active. AID 2105;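 active = dye signal at least 3 control SD above or below untreated wells in both duplicates, raw fluorescence within 3, either direction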;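 note: percent is based on the flux ratio of peak minus minimum fluorescence over baseline F0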
CHO-K1 ctr: counter-screen for KCNQ2 potentiators: effect in parental CHO-K1 cells. shares compounds with KCNQ2 pot. FluxOR thallium flux fluorescence; zero = vehicle mean+3SD, 100% = vehicle-minus-blank window. activity increase over 3SD of controls, % at 10 µM. 43% of 1,200 active;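 active = signal rise of at least 3 SD above the untreated control mean, in both duplicate wells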;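 note: counter screen of KCNQ2 potentiator hits so any rise reflects channel-independent effects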
KCNQ1 pot spec: tests whether KCNQ2 potentiators also act on human KCNQ1; shares compounds with KCNQ2 pot; CHO KCNQ1 stable, FluxOR thallium flux fluorescence; beyond 3SD, as % of vehicle-control signal; activation over 3SD threshold, % at 10 µM; 28% of 1,200 active; AID 2283;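 active = fluorescence ratio rise of at least 3 SD of vehicle wells above their mean, in both replicate wells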
KCNQ2 pot conf: rat KCNQ2 channel potentiator confirmation | shares compounds with KCNQ2 pot | CHO-KCNQ2 cells, FluxOR thallium flux fluorescence | 68% of 1,200 active | potentiation, less the hit threshold, % at 10 µM | AID 2287;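 active = fluorescence ratio rising 3 SD or more over the vehicle control mean in both replicates, plus primary screen hit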;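 note: peak minus minimum thallium fluorescence divided by baseline after K/Tl stimulus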
Kir2-1 sel: selectivity of KCNQ2 potentiators: effect on mouse Kir2.1; shares compounds with KCNQ2 pot; HEK293 Kir2.1, FluxOR thallium flux fluorescence; activity over 3SD threshold, % at 10 µM; 2% of 1,200 active; AID 2345;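 active = fluorescence ratio rise of at least 3 SD above the vehicle-control mean, seen in both replicates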
Numbers stand for hits.

For Cc1cccc(NC(=O)CSc2ccc3nnc(-c4cccnc4)n3n2)c1 the results were KCNQ2 inh inactive.
`COc1cccc(CNCCc2c[nH]c3ccccc23)c1OCc1ccc(F)cc1` gave KCNQ2 inh -8, KCNQ2 pot inactive, Kir21 confirm inactive and HEK293 ctr inactive.
`Cc1ccc(CN2CCN(/N=C/c3cccn3C)CC2)c(C)c1` gave KCNQ2 inh inactive.
Cc1cccc(C)c1NC(=O)COC(=O)c1ccc([N+](=O)[O-])o1 was read as KCNQ2 inh inactive and KCNQ2 pot inactive.
`Cc1cc(C)c(C)c(S(=O)(=O)NCC(=O)Nc2ccccc2F)c1C` gave KCNQ2 inh inactive, Kir21 confirm 66.0% and HEK293 ctr inactive.
For CN[C@@H]1CC[C@H](c2ccc(Cl)c(Cl)c2)c2ccccc21 the results were KCNQ2 inh inactive, Kir21 confirm 47.0% and HEK293 ctr inactive.
Screening CCCc1cnc(NCCNCC(O)COc2ccc(Cl)c(Cl)c2)nc1 (configuration not stated) returned KCNQ2 inh inactive, Kir21 confirm 68% and HEK293 ctr inactive.
Screening Cc1cc(N/N=C/c2ccc(O)cc2)c2cccc(C)c2n1 returned KCNQ2 inh inactive and KCNQ2 pot inactive.
Screening CC(O)CNCCCOc1cccc(Oc2ccccc2)c1 (configuration not stated) returned KCNQ2 inh inactive, KCNQ2 pot inactive, Kir21 confirm 14.5% and HEK293 ctr inactive.
Screening CCCc1cc(=O)oc2cc(C)cc(OCC(=O)NCCCN3CCCC3=O)c12 returned KCNQ2 inh inactive and KCNQ2 pot inactive.
`CC(Oc1ccc(Cl)cc1)c1ccnn1S(=O)(=O)c1ccc(Cl)cc1` (configuration not stated) gave KCNQ2 inh inactive.
For O=C(c1ccc(COc2ccccc2Br)cc1)N1CCCCCC1 the results were KCNQ2 inh inactive.
For Cc1ccc(CN2CCC(C(=O)Nc3cccc(-c4cccc(F)c4)c3)CC2)o1 the results were KCNQ2 inh inactive.
CCOC(=O)c1c(NC(=O)CN2CCN(C(=O)c3ccco3)CC2)sc2c1CCCC2 was read as KCNQ2 inh inactive, KCNQ2 pot inactive, Kir21 confirm inactive and HEK293 ctr inactive.
`O=C1CC(C(=O)O)(c2ccccc2)c2cccc(F)c21` (configuration not stated) gave KCNQ2 inh inactive.
Screening Cc1ccc(NC(=S)NCCc2c[nH]c3ccccc23)c(C)c1 returned KCNQ2 inh inactive, Kir21 confirm 76% and HEK293 ctr inactive.
`CCc1ccc(C(=O)NC(=S)NCc2cccnc2)cc1` gave KCNQ2 inh inactive and KCNQ2 pot inactive.
`O=C1NC2(CCCCO2)CO1` (configuration not stated) gave KCNQ2 inh inactive and KCNQ2 pot inactive.
For COc1cccc(NC(=O)c2nc(SC)ncc2Cl)c1 the results were KCNQ2 inh inactive and KCNQ2 pot inactive.
`COc1ccc(NC(=O)C(CC(C)C)NC(=O)C2CCCCC2)c(OC)c1` (configuration not stated) gave KCNQ2 inh inactive.
Screening CCCOc1cccc(-c2cc(-c3n[nH]c(=S)n3CC)c3ccccc3n2)c1 returned KCNQ2 inh inactive, KCNQ2 pot 26, Kir21 confirm inactive, HEK293 ctr inactive, CHO-K1 ctr 115, KCNQ1 pot spec inactive, KCNQ2 pot conf inactive and Kir2-1 sel inactive.
Cc1onc(-c2ccccc2)c1CNS(=O)(=O)c1cccc(Br)c1 was read as KCNQ2 inh inactive, KCNQ2 pot inactive, Kir21 confirm 52.0% and HEK293 ctr inactive.
Screening CCOC(=O)c1c(NC(=O)c2ccco2)sc2c1CCCC2 returned KCNQ2 inh inactive and KCNQ2 pot inactive.
O=C1CN(C(=O)NCC(=O)N[C@@H](C(=O)O)c2ccccc2)c2ccccc2N1 was read as KCNQ2 inh inactive.
`CC(C)COP(=O)(OCC(C)C)C(O)c1ccc(N(C)C)cc1` (configuration not stated) gave KCNQ2 inh inactive and KCNQ2 pot inactive.
C/C=C(\C)CN1CCC(Oc2cccc(C(=O)NCc3ccccn3)c2)CC1 was read as KCNQ2 inh inactive and KCNQ2 pot inactive.
Screening O=c1c(Cc2c(F)cccc2Cl)c(O)ccn1Cc1ccc(F)cc1 returned KCNQ2 inh inactive.
For CN1CCN(c2cc(-c3ccccc3)nc3cc(-c4ccc(F)cc4)nn23)CC1 the results were KCNQ2 inh inactive.
Screening Cc1nc(N2CCN(C)CC2)c2c(C)c(C(=O)Nc3ccc(C)c(F)c3)sc2n1 returned KCNQ2 inh inactive, Kir21 confirm 64% and HEK293 ctr inactive.
`CCOc1cc(C)c(Cl)cc1S(=O)(=O)NCc1ccc2c(c1)OCO2` gave KCNQ2 inh inactive, Kir21 confirm 68% and HEK293 ctr inactive.
Screening CC(C)(C)c1ccc(OCC(=O)O/N=C(\N)c2ccncc2)cc1 returned KCNQ2 inh inactive and KCNQ2 pot inactive.
COCCn1c(SCC(=O)Nc2ccccc2OC)nc2ccccc21 was read as KCNQ2 inh inactive.
Cn1c(=O)c2sccc2n2c(CCCC(=O)N3CCN(c4ccccn4)CC3)nnc12 was read as KCNQ2 inh inactive and KCNQ2 pot inactive.
Screening COc1ccccc1C(CCNCc1ccc(N(C)C)cc1)c1ccc(OC(C)C)cc1 (configuration not stated) returned KCNQ2 inh inactive.
CCOC(=O)c1c(S(=O)(=O)NCC(=O)N2CCN(c3ccc(F)cc3)CC2)c(C)n(C)c1C was read as KCNQ2 inh inactive and KCNQ2 pot inactive.
For Cc1sc2nc3ccc(NCc4ccco4)nn3c(=O)c2c1C the results were KCNQ2 inh inactive, KCNQ2 pot 6.7, Kir21 confirm inactive, HEK293 ctr inactive, CHO-K1 ctr 46, KCNQ1 pot spec inactive, KCNQ2 pot conf inactive and Kir2-1 sel inactive.
